# Laboratory results as given in the supplement of paper PMC10105736.
# How the values were obtained:
# Assay in all cases: MAPPIT interaction score (arbitrary units); higher = stronger binary interaction signal, active = hit call of the paper;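 active = MAPPIT score above the 99th percentile of random reference set scores in the same batch; inactive = at or below it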
# CG7747 = conditions: MAPPIT configuration: N-N; pair source set: Finley_Y2H
# CG7548 = conditions: MAPPIT configuration: N-N
# CG6996 = conditions: MAPPIT configuration: N-N; pair source set: Finley_Y2H
# Mcad = conditions: MAPPIT configuration: N-N; pair source set: Lit-BS-16
# Treh = conditions: MAPPIT configuration: N-N; pair source set: Finley_Y2H
# Unr = conditions: pair source set: Lit-BM-16
# gcm = conditions: MAPPIT configuration: N-N; pair source set: Finley_Y2H
# noi = conditions: MAPPIT configuration: N-N; pair source set: Finley_Y2H
# prd = conditions: MAPPIT configuration: N-N; pair source set: Finley_Y2H
# CG7407 = conditions: MAPPIT configuration: N-C; pair source set: screen_3
# Dpm3 = conditions: MAPPIT configuration: N-C; pair source set: screen_4
# CG7137 = conditions: pair source set: Lit-BM-16
# CG7044 = conditions: MAPPIT configuration: N-N; pair source set: Lit-BS-16
# aspr = conditions: MAPPIT configuration: N-N; pair source set: Lit-BS-16
# 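Note: HEK293T cells with Epo stimulation, STAT-responsive firefly luciferase reporter, fold induction versus unstimulated cells divided by the larger fold induction of two negative controls lacking either bait or prey.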
binder,measurement,setting,value
Shrm (protein) MKMRNHKENGNGSEMGESTKSLAKMEPENNNKISVVSVSKLLLKDSNGANSRSSNSNASFSSASVAGSVQDDLPHHNSSSSQLGQQHGSSLDQCGLTQAGLEEYNNRSSSYYDQTAFHHQKQPSYAQSEGYHSYVSSSDSTSATPFLDKLRQESDLLSRQSHHWSENDLSSVCSNSVAPSPIPLLARQSHSHSHSHAHSHSNSHGHSHGHAHSASSSSSSNNNSNGSATNNNNNNSSESTSSTETLKWLGSMSDISEASHATGYSAISESVSSSQRIVHSSRVPTPKRHHSESVLYLHNNEEQGDSSPTASNSSQMMISEEANGEESPPSVQPLRIQHRHSPSYPPVHTSMVLHHFQQQQQQQQDYQHPSRHHTNQSTLSTQSSLLELASPTEKPRSLMGQSHSMGDLQQKNPHQNPMLGRSAGQQHKSSISVTISSSEAVVTIAPQPPAGKPSKLQLSLGKSEALSCSTPNMGEQSPTNSIDSYRSNHRLFPVSTYTEPVHSNTSQYVQHPKPQFSSGLHKSAKLPVITPAGATVQPTWHSVAERINDFERSQLGEPPKFAYLEPTKTHRLSNPALKALQKNAVQSYVERQQQQQKEEQQLLRPHSQSYQACHVERKSLPNNLSPIMVGLPTGSNSASTRDCSSPTPPPPPRRSGSLLPNLLRRSSSASDYAEFRELHQAQGQVKGPSIRNISNAEKISFNDCGMPPPPPPPRGRLAVPTRRTSSATEYAPMRDKLLLQQAAALAHQQHHPQQHRHAQPPHVPPERPPKHPNLRVPSPELPPPPQSELDISYTFDEPLPPPPPPEVLQPRPPPSPNRRNCFAGASTRRTTYEAPPPTAIVAAKVPPLVPKKPTSLQHKHLANGGGGSRKRPHHATPQPILENVASPVAPPPPLLPRARSTAHDNVIASNLESNQQKRSNSKASYLPRQSLEKLNNTDPDHGIYKLTLTSNEDLVAHTKPSYGVTGKLPNNLPDVLPLGVKLHQQPKLQPGSPNGDANVTLRYGSNNNLTGNSPTVAPPPYYGGGQRYSTPVLGQGYGKSSKPVTPQQYTRSQSYDVKHTSAVTMPTMSQSHVDLKQAAHDLETTLEEVLPTATPTPTPTPTPTPPRLSPASSHSDCSLSTSSLECTINPIATPIPKPEAHIFRAEVISTTLNTNPLTTPPKPAMNRQESLRENIEKITQLQSVLMSAHLCDASLLGGYTTPLITSPTASFANEPLMTPPLPPSPPPPLEPEEEEEQEENDVHDKQPEIEELQLMQRSELVLMVNPKPSTTDMACQTDELEDRDTDLEAAREEHQTRTTLQPRQRQPIELDYEQMSRELVKLLPPGDKIADILTPKICKPTSQYVSNLYNPDVPLRLAKRDVGTSTLMRMKSITSSAEIRVVSVELQLAEPSEEPTNLIKQKMDELIKHLNQKIVSLKREQQTISEECSANDRLGQDLFAKLAEKVRPSEASKFRTHVDAVGNITSLLLSLSERLAQTESSLETRQQERGALESKRDLLYEQMEEAQRLKSDIERRGVSIAGLLAKNLSADMCADYDYFINMKAKLIADARDLAVRIKGSEEQLSSLSDALVQSDC,MAPPIT interaction score,CG7747,-0.185 (inactive)
bora (protein) MYNDEVRTPQALKNRYITNVNGLKCRARRNSHSNSSNSSAASATPTNGGKENGKYSPQMSGNVCTPPPKRLHKVRNPFEGAMADRLHLPLIASPSLFRSRTPQLSSTQFEWNIDEVSQLKPADVEPHETQFHDSPDPEQESKAQLAISAFFKESLIVPSPVDCPLRKQRIILNCSEDNTPISNKSRRMRDCEVQTELTLPPILPKALEDALRPYFQPHLAGRLSGRSKSSGGPDIFNSSMRRKLFDLHNVIVLGEQDTAEPSRSMVGSSPQGKQTMFAGRLSDSASGESSFGCLSPIRNLCGLPPGTPDNGTCSGKRKLLMHELELPSPIAPSEHLSRRLVHSKVEISVTEQHDTLSERTALKFTPDRSSSPMGGGLEHSDCSINQRVRRLRVNSTRQVVIETGDQPLFEETEGEEEEAESEDDEEADAMQLSTVSFNCSSSNSDTPRGHKRHRSAQRKNLSQSFSANLEEEADQTQGGAGSIQPAEPPSVAMPQQGARIPLYRADSGFNETSSTTFAFSQDLPLDVSMACCSTPSTRS,MAPPIT interaction score,CG7747,1.91 (inactive)
sicily (protein) MRRLVRNWNCRLLFNAKSGQEIVSHAGIHQEAKTNAIPREKKVIEADKNGYGAKHCMSLVEKYDYENYLCTLLLPRELRRAAFALRAFNVEVSRSVSGHQIEPQIAKMRLKFWHDSIDKCFEPDSQRSYVEDQPVLRELKHTVGSRKLNKVYLRRLVTARERPPTHAFESIRELEEYTEQTFSSLLLLLLEVGGVRDLNADHAASHLGKAQGIATLLRSIPLAGRQQAPCIPLEVLVLHGVSQERIIRSKSDDKGVEDCIFDVASAANTHLKLARQLHDKVPPQVRKIFLSAVATDAYLERLRRANFLLTHKSCVGRDTLLPARLFWKSLLNRF,MAPPIT interaction score,CG7548; pair source set: Finley_Y2H,-0.0114 (inactive)
same,MAPPIT interaction score,CG7548; pair source set: Lit-BS-16,-0.0114 (inactive)
Sxl (protein) MYGNNNPGSNNNNGGYPPYGYNNKSSGGRGFGMSHSLPSGMSRYAFSPQDTEFSFPSSSSRRGYNDFPGCGGSGGNGGSANNLGGGNMCHLPPMASNNSLNNLCGLSLGSGGSDDLMNDPRASNTNLIVNYLPQDMTDRELYALFRAIGPINTCRIMRDYKTGYSFGYAFVDFTSEMDSQRAIKVLNGITVRNKRLKVSYARPGGESIKDTNLYVTNLPRTITDDQLDTIFGKYGSIVQKNILRDKLTGRPRGVAFVRYNKREEAQEAISALNNVIPEGGSQPLSVRLAEEHGKAKAAHFMSQMGVVPANVPPPPPQPPAHMAAAFNMMHRGRSIKSQQRFQNSHPYFDAKKFI,MAPPIT interaction score,CG6996,0.192 (inactive)
same,MAPPIT interaction score,Mcad,1.44 (inactive)
same,MAPPIT interaction score,Treh,-0.289 (inactive)
same,MAPPIT interaction score,Unr; MAPPIT configuration: N-C,3.02 (inactive)
same,MAPPIT interaction score,Unr; MAPPIT configuration: N-N,2.17 (inactive)
same,MAPPIT interaction score,gcm,-0.368 (inactive)
same,MAPPIT interaction score,noi,4.3 (active)
same,MAPPIT interaction score,prd,-0.691 (inactive)
Sras (protein) MKNLSETEAEVTMQENVVHESLPQIPVATSVSCCFVLAVLYVGSLYIWSTKHNRDHPTTVKRRFASVSMVMLAAPFFVYFFSSPELLSRVPFPKLLGLRLEGLWQAVVIPYSLTVLLFLGPIFVNMQNESVRSYFDLDYWRGSFGSIIWVRNHVIAPLSEEFVFRACMMPLILQSFSPLVAVFITPLFFGVAHLHHIAERLSLGVELSTALLIGLFQFIYTTLFGFYSAFLFARTGHVMAPILVHAFCNHMGLPDLQDLWQQDLWRRVVAIILYLAGFVGWMFLVPLATDPSIYDNTLYWNA,MAPPIT interaction score,CG7407,-0.229 (inactive)
same,MAPPIT interaction score,Dpm3,0.0475 (inactive)
grau (protein) MDICRLCLRGVSGAQMCLQIFDVDSGESKVAEVLRQHFWFEVLPNDEISKVICNVCWTQVSEFHQFYVSIQEAQVIYATTSKFKQDPEMVNTSWPEEVLMPADVLAVDNDVGAQINVNPLDELDLSQPMSPEDSKVGIKTERQSPDMELLFEDANNEQDEDYEDDEDDDTDDLIVTRSGRKRKRDVAKPAKTKRGTVSVGRKGKEKMVVKRGPPKRIFKMERLPPFCKEDEELIKRYIVMGCELCIFLAEDFDGIREHFKDKHPDERPYIKCCGRKLNKRCLIQEHARRHENPEYIKCKDCGKVFANSSVLRAHWLVHHVPDEECDFQCEDCGKRFSRRNLLELHKGSHVPVNERKFICPQCPKHNAFATEYHMQVHISMQHRKAANICHVCGKKIKDKAVFEKHVRLHFEESGPRIKCPRPDCESWLKDEDNLKQHLRRHNDEGKLFICSECGKSCKNSRALIGHKRYSHSNVIYTCEQCGKTFKKDISLKEHMAQHTGEPLYKCPFCPRTFNSNANMHSHKKKMHPVEWDIWRKTKTGSSQKVLPSAQVAQMFRDDADVAAIANDYSG,MAPPIT interaction score,CG7137; MAPPIT configuration: N-C,3.33 (inactive)
same,MAPPIT interaction score,CG7137; MAPPIT configuration: N-N,0.66 (inactive)
sala (protein) MKLLIALFALVTAVNAQNGFGQVGQGGYGGQGGFGGFGGIGGQAGFGGQIGFTGQGGVGGQVGIGQGGVHPGQGGFAGQGSPNQYQPGYGSPVGSGHFHGTNPVESGHFHENPHEYPEHHGDHHREHHEHHGHHEHHGHHRH,MAPPIT interaction score,CG7044,0.14 (inactive)
same,MAPPIT interaction score,aspr,-0.194 (inactive)
